Data as given in the supplement of paper PMC7801607.

What follows are compounds tested on CHO (assay: % viability of CHO cells (MTT); higher = less toxic). Conditions: 2 µM; 48 h.
How it was run: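 Percent viability of CHO cells, relative to untreated cells, was read colorimetrically by tetrazolium (MTT) assay. Cells were seeded at 10^6 cells/well and treated for 48 h with compound at 2 or 20 µM in fresh medium.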
With C[C@@H](c1nc(-c2ccc(C#N)cc2)cs1)[C@](O)(Cn1cncn1)c1ccc(F)cc1F the “% viability of CHO cells” value was 92.5%.
For O=C(Nc1ccccc1)N(Cc1cc(Br)ccc1O)c1ccc(F)cc1, the “% viability of CHO cells” value was 99.5%.
With O=C(NC1CCCc2c1[nH]c1ccc(Cl)cc21)c1ccccn1 (stereo not drawn) the “% viability of CHO cells” value was 96.3%.
In the case of O=C(CSc1nnc(Br)n1-c1ccc(C2CC2)c2ccccc12)Nc1ccc(C(=O)O)cc1Cl, the “% viability of CHO cells” value is reported as 98.5%.
O=C(NN1C(=O)[C@@H]2C3C=CC([C@H]4C[C@@H]34)[C@@H]2C1=O)c1ccc(C(F)(F)F)cc1 was tested, and the “% viability of CHO cells” value was 97.4%.
For CO[C@@]1(NC(=O)Cc2cccs2)C(=O)N2C(C(=O)O)=C(COC(N)=O)CS[C@@H]21, the “% viability of CHO cells” value was 114%.
For c1ccc(-c2nnc3c4ccccc4c(N4CCNCC4)nn23)cc1, the “% viability of CHO cells” value was 101%.
For O=C(O)c1ccccc1Sc1ncnc2sc3c(c12)CCC3, the “% viability of CHO cells” value was 103%.
With CCNC(=O)Nc1cc2c(-c3ccnc(C)c3)ccc(CNC(=O)OC)c2cn1 the “% viability of CHO cells” value was 92.8%.
With COc1c(F)c(F)cc2c(=O)c(C(=O)O)cn(C3CC3)c12 the “% viability of CHO cells” value was 82.2%.
With COC1CC2CCC(C)C(O)(O2)C(=O)C(=O)N2CCCCC2C(=O)OC(C(C)CC2CCC(OCCO)C(OC)C2)CC(=O)C(C)/C=C(\C)C(O)C(OC)C(=O)C(C)CC(C)/C=C/C=C/C=C/1C (stereo not drawn) the “% viability of CHO cells” value was 92.8%.
For O=C(Nc1nnc(-c2ccccc2)o1)c1ccc(F)cc1, the “% viability of CHO cells” value was 88.3%.
In the case of O=C(O)C(Cc1c[nH]c2ccccc12)N1C(=O)c2ccccc2C1=O (stereo not drawn), the “% viability of CHO cells” value is reported as 89.9%.
O=C(NCc1ncc(C(F)(F)F)cc1Cl)c1c(Cl)cccc1Cl was tested, and the “% viability of CHO cells” value was 91.7%.
CC(C)(C)NC(=O)[C@@H]1C[C@@H]2CCCC[C@@H]2CN1C[C@@H](O)[C@H](Cc1ccccc1)NC(=O)[C@H](CC(N)=O)NC(=O)c1ccc2ccccc2n1 was tested, and the “% viability of CHO cells” value was 89%.
With N#Cc1cc([N+](=O)[O-])ccc1Oc1ccccc1Cl the “% viability of CHO cells” value was 104%.
O=c1nc(N2CCN(CC3CCCCC3)CC2)sc2c([N+](=O)[O-])cc(C(F)(F)F)cc12 was tested, and the “% viability of CHO cells” value was 95.8%.
In the case of [N-]=[N+]=N[C@H]1C[C@H](n2ccc(=O)[nH]c2=O)O[C@@H]1CO, the “% viability of CHO cells” value is reported as 109%.
Cc1onc(-c2ccccc2Cl)c1C(=O)N[C@@H]1C(=O)N2[C@@H]1SC(C)(C)[C@@H]2C(=O)O was tested, and the “% viability of CHO cells” value was 126%.
In the case of O=C(c1ccccc1)N1CCN(c2ccccc2NC(=O)C(Cl)(Cl)Cl)CC1, the “% viability of CHO cells” value is reported as 113%.
In the case of O=[N+]([O-])c1cn(Cc2nc(O)nc(O)c2Br)cn1, the “% viability of CHO cells” value is reported as 95.9%.
For CCc1nc2ccc(Cl)cn2c1C(=O)NCc1ccc(N2CCC(c3ccc(OC(F)(F)F)cc3)CC2)cc1, the “% viability of CHO cells” value was 91.1%.
With Cc1ccc(C)c(OCCCCCCN2C[C@H](O)[C@@H](O)[C@H](O)[C@H]2CO)c1 the “% viability of CHO cells” value was 111%.
With COc1cc(Cc2cc(N)nc(N)n2)cc(OC)c1OC the “% viability of CHO cells” value was 107%.
In the case of O=C(Cn1cnc2ccccc2c1=O)Nc1ccccc1, the “% viability of CHO cells” value is reported as 100%.
In the case of CC[C@H](NC(=O)[C@H](C)NC)C(=O)N1C[C@@H](O)C[C@H]1Cc1c(-c2[nH]c3cc(F)ccc3c2C[C@@H]2C[C@H](O)CN2C(=O)[C@H](CC)NC(=O)[C@H](C)NC)[nH]c2cc(F)ccc12, the “% viability of CHO cells” value is reported as 102%.
With O=C(N[C@H](CCS)C(=O)N[C@H](Cc1ccccc1)C(=O)O)c1cc2ccccc2[nH]1 the “% viability of CHO cells” value was 78.3%.
With CCCCCCCc1[nH]c2ccccc2c(=O)c1O the “% viability of CHO cells” value was 96.8%.
CN1CCN(Cc2ccc(-c3cnc4[nH]cc(-c5ccc6[nH]ccc6c5)c4c3)cc2)CC1 was tested, and the “% viability of CHO cells” value was 68%.
For CCc1oc2ccccc2c1C(=O)c1ccc(O)cc1, the “% viability of CHO cells” value was 152%.
C=CCc1cc(Cc2cnc(N)nc2N)cc(OC)c1O was tested, and the “% viability of CHO cells” value was 89.2%.
CC1(C)C[C@H]1C(=O)N/C(=C\CCCCSC[C@@H](N)C(=O)O)C(=O)O was tested, and the “% viability of CHO cells” value was 229%.
For CCCCc1ccc(S(=O)(=O)Nc2cc(C)on2)cc1, the “% viability of CHO cells” value was 106%.
In the case of O=c1ccc2ncc(=O)n3c2n1CC3CN1CCC(NCc2cc3c(cn2)OCCC3)CC1 (stereo not drawn), the “% viability of CHO cells” value is reported as 124%.
In the case of C=C[C@]1(C)C[C@@H](OC(=O)CS[C@@H]2C[C@H]3CC[C@@H](C2)N3C)[C@]2(C)[C@H](C)CC[C@]3(CCC(=O)[C@H]32)[C@@H](C)[C@@H]1O, the “% viability of CHO cells” value is reported as 77.8%.
In the case of CN(C/C=C/C#CC(C)(C)C)Cc1cccc2ccccc12, the “% viability of CHO cells” value is reported as 101%.
With O=C(O)CCNC(=O)c1ccccc1 the “% viability of CHO cells” value was 112%.
For Nc1nc(NC2Cc3ccc(F)cc3C2)nc(N2CCCCC2)n1 (stereo not drawn), the “% viability of CHO cells” value was 96%.
